Bioassay records (PubChem)
Shown are actives, neighbours in structure and some others; about 7.7% of the full set was active somewhere.
NOMO-1 viab: NOMO-1 AML cell viability reduction, primary screen, STK33 inhibitor project, CellTiter-Glo luminescence. 37,000 compounds, 7.5% hits. AID 2330, 2010. NOMO-1 AML viability, 72 h. inhibition, % (test concentration not listed); in the data active = inhibition above about 80%
PD-1 reverse act: activators reversing PD-1 mediated T-cell inhibition, primary screen, luminescence, primary human CD4 T cells, PD-L1 beads; CellTiter-Glo 96 h; 29,000 tested, under 10 active; AID 2316, 2010; activation, % (concentration not given with the values); call rule not given here;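 also: 0% = median vehicle wells and 100% = positive control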
Hedgehog inh: Hedgehog pathway signaling inhibitors, primary screen, luminescence, Shh-LIGHT2 cells, Gli-luciferase; Shh-LIGHT2 Gli-luciferase reporter, 30 h; inhibition, % (test concentration not listed); 22,000 compounds, 2.1% hits; AID 2313, 2010;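 active = mean inhibition across valid replicates above about 65%, limit read from the data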;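 also: pathway switched on by Shh-conditioned medium diluted 1 in 25 in low serum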
An asterisk follows results filed as active.

What do the screens show for `N#CC1=C(N)Nc2onc(-c3cccc(O)c3)c2C1c1ccccc1` (configuration not stated)?
NOMO-1 viab: 40; PD-1 reverse act: -2; Hedgehog inh: 7

Results for C[C@@H]1CN([C@H](C)CO)C(=O)Cc2cc(NC(=O)Nc3ccccc3)ccc2O[C@H]1CN(C)S(=O)(=O)c1ccccc1 ?
NOMO-1 viab: -16; PD-1 reverse act: -1

How did Cc1cc(C)c(NC(=O)CSc2nc(-c3ccccc3)c(-c3ccccc3)[nH]2)c(C)c1 do in these assays?
NOMO-1 viab: 101*; PD-1 reverse act: -6

Results for CC(=O)O[C@@H]1C=C[C@@]2(C)C(C[C@@H](OC(C)=O)[C@@]3(C)C4=CC(=O)O[C@@H](c5ccoc5)[C@]4(C)CCC23)C1(C)C (some centres not stated) ?
NOMO-1 viab: 106*; Hedgehog inh: 6

What do the screens show for `COc1cc2nc(N3CCN(C(=O)C4COc5ccccc5O4)CC3)nc(N)c2cc1OC` (configuration not stated)?
NOMO-1 viab: -2; PD-1 reverse act: -1; Hedgehog inh: 28

Results for COc1ccc(OCC(O)CNC(C)(C)C)cc1 (configuration not stated) ?
NOMO-1 viab: 3; PD-1 reverse act: 0; Hedgehog inh: 8

How did C[C@@H]1CCCCO[C@H](CN(C)S(=O)(=O)c2ccc(F)cc2)[C@@H](C)CN([C@H](C)CO)C(=O)c2cc(NS(=O)(=O)c3ccc(F)cc3)ccc2O1 do in these assays?
NOMO-1 viab: 24; Hedgehog inh: -28

Results for C[C@H](O)c1nc2ccccc2c(=O)[nH]1 ?
NOMO-1 viab: -8; PD-1 reverse act: 0; Hedgehog inh: -9

What do the screens show for `O=C(O)CCc1ccc(-c2cccs2)n1-c1cc(Cl)ccc1O`?
NOMO-1 viab: 39; PD-1 reverse act: 0

What do the screens show for `COC(=O)/C=C1/C(=O)N/C(=N\c2nc(C)cc(C)n2)N1c1cccc(C)c1`?
NOMO-1 viab: 41; PD-1 reverse act: 0; Hedgehog inh: 24

What do the screens show for `COc1ccc([N+](=O)[O-])cc1NC(=O)CN(c1ccccc1F)S(C)(=O)=O`?
NOMO-1 viab: 14; PD-1 reverse act: 2

What do the screens show for `CN(CC(=O)Nc1ccccc1-c1ccccc1)S(=O)(=O)c1cc(Cl)ccc1Cl`?
NOMO-1 viab: 9; PD-1 reverse act: 0

How did C[C@@H]1CN([C@H](C)CO)C(=O)Cc2cc(NC(=O)Nc3ccc(C(F)(F)F)cc3)ccc2O[C@@H]1CN(C)Cc1ccc(-c2ccccc2)cc1 do in these assays?
NOMO-1 viab: 114*; PD-1 reverse act: -1; Hedgehog inh: 8

How did O=C(Cn1cnc2scc(-c3ccccc3)c2c1=O)Nc1ccc(F)cc1 do in these assays?
NOMO-1 viab: -10; PD-1 reverse act: 1

Results for Cc1ccc(NC(=O)CSc2nc3ccccc3c(=O)n2-c2cccc(C(F)(F)F)c2)c(C)c1 ?
NOMO-1 viab: 34; PD-1 reverse act: -6

How did Cc1cccc(NC(=O)CN(c2cc(Cl)c(Cl)cc2Cl)S(C)(=O)=O)c1 do in these assays?
NOMO-1 viab: 50; PD-1 reverse act: -2

What do the screens show for `C[C@@H]1CN([C@@H](C)CO)C(=O)c2cccc(NC(=O)c3cnccn3)c2O[C@@H]1CN(C)Cc1ccncc1`?
NOMO-1 viab: 3; PD-1 reverse act: 1; Hedgehog inh: 4

Results for O=C(Nc1ccccc1)c1cc([N+](=O)[O-])ccc1NCc1cccnc1 ?
NOMO-1 viab: 34; PD-1 reverse act: -2

What do the screens show for `Cc1ccccc1NC(=O)CSc1nc2cc3ccccc3cc2[nH]1`?
NOMO-1 viab: 115*

How did CC1(C)Cc2c(sc3nc(SCC(=O)c4ccc(Cl)cc4)nc(N)c23)CS1 do in these assays?
NOMO-1 viab: 24

How did O=C(O)CCS(=O)(=O)c1nc(-c2ccccc2)cc(C(F)(F)F)n1 do in these assays?
NOMO-1 viab: 23; PD-1 reverse act: 0

Results for Cc1cc(C(=O)Nc2cccc3c2O[C@@H](CN(C)Cc2ccc(-c4ccccc4)cc2)[C@H](C)CN([C@@H](C)CO)C3=O)n(C)n1 ?
NOMO-1 viab: 46; PD-1 reverse act: -1; Hedgehog inh: 25

How did COc1ccc(S(=O)(=O)Nc2ccc3c(c2)CC(=O)N([C@H](C)CO)C[C@@H](C)[C@H](CN(C)Cc2ccc(C(F)(F)F)cc2)O3)cc1 do in these assays?
NOMO-1 viab: inconclusive; PD-1 reverse act: -2; Hedgehog inh: -1

How did Cc1ccc(CN2C(=O)C(O)(CC(=O)c3c(C)coc3C)c3cc(Cl)ccc32)cc1 (configuration not stated) do in these assays?
NOMO-1 viab: 128*; PD-1 reverse act: 1

How did CC1CC(=O)c2c(ccc3c2C(=O)c2c(O[C@@H]4O[C@@H](C)[C@H](O)[C@@H](O)[C@H]4O)cccc2C3=O)C1 (some centres not stated) do in these assays?
NOMO-1 viab: 26; PD-1 reverse act: 1; Hedgehog inh: 3
